Out of some 1,400 compounds screened, about 560 (40%) were called active.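 The calls were made as follows: active = mean inhibition over duplicate tests at 10 µM above 50%; inactive = the rest.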 So high a share suggests a set chosen from earlier hits. Some of the results follow.
Test: ASC/caspase-1 reporter retest in S. cerevisiae at one dose, specificity check for NALP1 project (AID 488857)
Conditions: S. cerevisiae ASC/Caspase-1, beta-galactosidase luminescence, 24 h; at 10 µM; hits give high values
With `Cc1ccc(-c2nc(N3CCOCC3)s[n+]2-c2ccccc2)cc1` the inhibition was 61.9% (active).
For `CN1CCN(c2ccc(N)c(N3CCN(C)CC3)c2)CC1`, the inhibition was 31.1% (inactive).
With `Cc1cc2ccccn2c1C(C[N+](=O)[O-])c1c(F)cccc1Cl` (centres undefined) the inhibition was 52.8% (active).
For `CNC(=O)Oc1ccc2ncccc2c1`, the inhibition was 42.4% (inactive).
With `COc1cc2c(cc1OC)CN(c1ccc([N+](=O)[O-])c(C(F)(F)F)c1)CC2` the inhibition was 69% (active).
For `CSc1ncc(Cl)c(C(=O)O)n1` (tested in a mixture with another compound), the inhibition was 35.1% (inactive).
With `Nc1c2c(nc3sc4c(c13)CCCCC4)CCCC2` the inhibition was 91.1% (active).
In the case of `Cc1ccc(C)c(NC(=S)NCCc2cnc[nH]2)c1`, the inhibition is reported as 42.5% (inactive).
For `O=C(c1cc2c(s1)-c1ccccc1OC2)N1CCC2(CC1)OCCO2`, the inhibition was 53.8% (active).
With `CCCCCn1c(=O)c(C(=O)Nc2nc3ccccc3[nH]2)c(O)c2ccccc21` the inhibition was 36.8% (inactive).
With `Nc1ccc(C2(c3ccc(N)cc3)CN3CCC2CC3)cc1` the inhibition was 35% (inactive).
In the case of `Clc1ccc2nc3c(c(-c4ccccc4)c2c1)CNCC3`, the inhibition is reported as 57% (active).
For `CN1C2CCC1/C(=C/c1ccccn1)C(=O)/C2=C\c1ccccn1`, the inhibition was 96.9% (active).
For `CN1/C(=C\C=C\C2=[N+](C)c3ccc4ccccc4c3C2(C)C)C(C)(C)c2ccccc21`, the inhibition was 99.7% (active).
With `CC1(C)C[C@H]2C=C(C=O)[C@]3(C=O)C[C@]3(C)[C@H]2C1` the inhibition was 81.3% (active).
With `c1ccc2sc(NC3=NCCN3)nc2c1` the inhibition was 100% (active).
For `Cc1ccc(S(=O)(=O)NC(CC(=O)N2CCC3(CC2)OCCO3)c2ccco2)cc1` (centres undefined), the inhibition was 31.6% (inactive).
With `CCCCN(Cc1ccccc1)C1CCN(CCc2ccccc2)CC1` the inhibition was 52.6% (active).
For `CC(Cc1ccccc1Sc1ccccc1)N(C)C` (centres undefined), the inhibition was 42.8% (inactive).
In the case of `Cc1cccc(N2C(=O)NC(=O)/C(=C/c3ccc([N+](=O)[O-])o3)C2=O)c1`, the inhibition is reported as 45% (inactive).
For `CC(C)NS(=O)(=O)c1ccc(OCC(=O)N2CCN(C)CC2)cc1`, the inhibition was 17.6% (inactive).
In the case of `O=C1/C(=C/c2cc3c(cc2Cl)OCO3)N2CCC1CC2`, the inhibition is reported as 55% (active).
With `N#CCCn1cc(C(=O)NCc2ccccc2)c(-c2ccccc2)n1` the inhibition was 39.2% (inactive).
In the case of `Fc1ccc(C(OCCN2CCCC2)c2ccc(Br)cc2)cc1` (centres undefined), the inhibition is reported as 53.5% (active).
With `COCCNCCOc1ccc(C(C)(C)c2ccccc2)cc1` the inhibition was 52.3% (active).
In the case of `COc1cc(/C=C(/C)[N+](=O)[O-])ccc1OCc1ccccc1Cl`, the inhibition is reported as 80.2% (active).
For `O=C(c1ccccc1)C(CN1CCCC1)c1ccccc1` (centres undefined), the inhibition was 25.8% (inactive).
For `CCOCCN1CCN(c2nnc3n2-c2ccc(Cl)cc2C(c2ccccc2Cl)=NC3)CC1`, the inhibition was 30.9% (inactive).
In the case of `CC(C)CCn1c(=O)c(C(=O)NCc2ccco2)c(O)c2ccccc21`, the inhibition is reported as 44.8% (inactive).
In the case of `Nc1c2c(nc3sc4c(c13)CCCC4)CCCCC2`, the inhibition is reported as 58.4% (active).
In the case of `Cc1ccc(Cn2cc(C=O)c(-c3ccc(C)cc3)n2)cc1`, the inhibition is reported as 67.5% (active).
With `Nc1cc(Cl)c2nonc2c1[N+](=O)[O-]` the inhibition was 57.1% (active).
For `O=C1/C(=C/c2cccc([N+](=O)[O-])c2)N2CCC1CC2`, the inhibition was 51.1% (active).
In the case of `C[C@H]1C[C@@H](C)C(=O)[C@@H]([C@H](O)CC2CC(=O)NC(=O)C2)C1`, the inhibition is reported as 98.8% (active).
For `CC1CCCC(C)N1/N=C/c1c[nH]c2ccc(Br)cc12` (centres undefined), the inhibition was 45.3% (inactive).
With `Cc1ccc(/C=C2\C(=O)NC(=O)N(CC3CCCO3)C2=O)s1` (centres undefined) the inhibition was 46.5% (inactive).
In the case of `CCOc1cc(CNCCc2c[nH]c3ccccc23)cc(Cl)c1OCC`, the inhibition is reported as 43.5% (inactive).
With `CN[C@H]1C[C@H]2O[C@@](C)([C@H]1OC)n1c3ccccc3c3c4c(c5c6ccccc6n2c5c31)C(=O)NC4` the inhibition was 99.2% (active).
For `CC(Cc1ccccc1)NC(=O)/C=C/c1ccc(Cl)cc1` (centres undefined), the inhibition was 71.7% (active).
